Assay results as given in PubChem BioAssay AID1159580 (chemical genetic matrix, 2015).
Hit rate of the full screen: of about 5,500 compounds, about 2,000 (36%) were called active. Another 18% or so got no clear call; they are omitted. Cut-off read from the data, not from the text of the source: active = normalized growth mostly below about 0.91 (no sharp cut-off); inconclusive = no clear call, values can overlap the other calls; inactive = mostly above about 0.92. Some of the results follow.

Experiment: chemical genetic growth profiling, strain panel (AID 1159580);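 note: tested at 20 µM; growth read once vehicle control cultures reached saturation at 30 °C; 1 = growth at the plate median or of vehicle wells; lower values mean less growth of the strain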
Conditions: growth OD
[1] = S. cerevisiae deletion strains, locus YAL013W, strain DEP1, active compounds read low
[2] = S. cerevisiae deletion strains, locus YBR229C, strain ROT2, active compounds read low
[3] = S. cerevisiae deletion strains, locus YDL101C, strain DUN1, active compounds read low
[4] = S. cerevisiae deletion strains, locus YDL134C, strain PPH21, active compounds read low
[5] = S. cerevisiae deletion strains, locus YDR150W, strain NUM1, active compounds read low
[6] = S. cerevisiae deletion strains, locus YEL061C, strain CIN8, active compounds read low
[7] = S. cerevisiae deletion strains, locus YGR078C, strain PAC10, active compounds read low
[8] = S. cerevisiae deletion strains, locus YGR229C, strain SMI1, active compounds read low
[9] = S. cerevisiae deletion strains, locus YHR030C, strain SLT2, active compounds read low
[10] = S. cerevisiae deletion strains, locus YHR087W, strain rtc3, active compounds read low
[11] = S. cerevisiae deletion strains, locus YJL187C, strain SWE1, active compounds read low
[12] = S. cerevisiae deletion strains, locus YJR043C, strain POL32, active compounds read low
[13] = S. cerevisiae deletion strains, locus YJR075W, strain HOC1, active compounds read low
[14] = S. cerevisiae deletion strains, locus YKL190W, strain CNB1, active compounds read low
[15] = S. cerevisiae deletion strains, locus YLR039C, strain RIC1, active compounds read low
[16] = S. cerevisiae deletion strains, locus YLR058C, strain SHM2 (second series), active compounds read low
[17] = S. cerevisiae deletion strains, locus YLR085C, strain ARP6, active compounds read low
[18] = S. cerevisiae deletion strains, locus YLR262C, strain YPT6, active compounds read low
[19] = S. cerevisiae deletion strains, locus YML094W, strain GIM5, active compounds read low
[20] = S. cerevisiae deletion strains, locus YMR219W, strain ESC1, active compounds read low
[21] = S. cerevisiae deletion strains, locus YMR263W, strain SAP30, active compounds read low
[22] = S. cerevisiae deletion strains, locus YNL153C, strain GIM3, active compounds read low
[23] = S. cerevisiae deletion strains, locus YNL298W, strain CLA4 (second series), active compounds read low
[24] = S. cerevisiae deletion strains, locus YNL322C, strain KRE1, active compounds read low
[25] = S. cerevisiae deletion strains, locus YNR030W, strain Alg12, active compounds read low
[26] = S. cerevisiae deletion strains, locus YOL006C, strain TOP1, active compounds read low
[27] = S. cerevisiae deletion strains, locus YPL055C, strain LGE1, active compounds read low
[28] = S. cerevisiae deletion strains, locus YPL241C, strain CIN2, active compounds read low
[29] = S. cerevisiae deletion strains, locus YPR135W, strain CTF4, active compounds read low

Measured: normalized growth

CCOC(=O)c1nc(-c2ccccc2)sc1C(=O)OCC
inactive: [1] 1 | [2] 0.955 | [3] 0.999 | [4] 0.947 | [5] 1 | [6] 0.958 | [7] 0.973 | [8] 0.958 | [9] 0.735 | [10] 0.958 | [11] 0.947 | [12] 0.973 | [13] 0.907 | [14] 0.961 | [16] 0.968 | [17] 0.833 | [19] 0.921 | [20] 0.963 | [21] 0.977 | [22] 0.995 | [24] 0.981 | [25] 0.912 | [27] 0.979 | [28] 0.921 | [29] 0.741
active: [15] 0.716 | [18] 0.814 | [23] 0.766 | [26] 0.718

CCOC(=O)c1ccc2[nH]c(-c3ccccc3)cc(=O)c2c1
inactive: [1] 1.02 | [2] 1 | S. cerevisiae deletion strains, locus YCL061C, strain MRC1, active compounds read low 1.01 | [3] 1.01 | [4] 1.01 | [5] 1.02 | [6] 1.01 | [7] 1.01 | [9] 1.02 | [10] 1 | [11] 1.01 | [12] 1.01 | [13] 0.994 | [14] 1.01 | [15] 1.04 | [16] 1.01 | [17] 1.03 | [18] 1.03 | [19] 0.997 | [20] 1.01 | [21] 0.997 | [22] 1.01 | [23] 1.04 | [24] 1 | [25] 1.04 | [26] 1.04 | [27] 1.11 | [28] 1.03 | [29] 1.09 | S. cerevisiae strains, strain wild type, active compounds read low 1.03

CN=c1nc(-c2ccccc2)n(-c2ccccc2)s1
inactive: [1] 0.969 | S. cerevisiae deletion strains, locus YAL040C, strain CLN3, active compounds read low 0.983 | S. cerevisiae deletion strains, locus YCL061C, strain MRC1 (second series), active compounds read low 0.984 | [5] 0.973 | S. cerevisiae deletion strains, locus YDR363W, strain ESC2, active compounds read low 0.983 | S. cerevisiae deletion strains, locus YER002W, strain NOP16, active compounds read low 0.982 | [8] 0.905 | S. cerevisiae deletion strains, locus YMR307W, strain GAS1, active compounds read low 0.947 | [22] 0.905 | S. cerevisiae deletion strains, locus YNL175C, strain NOP13, active compounds read low 0.978 | S. cerevisiae deletion strains, locus YNL197C, strain WHI3, active compounds read low 0.99 | S. cerevisiae deletion strains, locus YNL224C, strain SQS1, active compounds read low 0.987 | [24] 0.978 | S. cerevisiae deletion strains, locus YOR083W, strain WHI5 (second series), active compounds read low 0.961 | [28] 0.982
